Laboratory results from PubChem BioAssay (Tox21).
Values joined by “and” are separate entries in the source; they are usually repeats but may differ in a detail not shown here. Equal values may be shown once. Records with an inconclusive call do not appear. Entries that show only a call come without a potency. Active and inactive are the calls of the source. Calls follow the shape of the dose curve; as a rule, active = well fitted cell-killing curve with a large enough effect in the repeat runs; inconclusive = weak or mixed curves, or effect the other way; inactive = no such curve, though single readings can be large or run the other way.

test: qHTS assay for identifying genotoxic compounds that show differential cytotoxicity against isogenic chicken DT40 cell lines with known DNA damage response pathways - wild type cell line (AID 743012); settings: DT40 wild type chicken cells viability, CellTiter-Glo, 40 h; series mostly up to 68.4 µM; also: nearly all actives have a fitted effect of over 60% in size
Excerpt: U.S. Tox21 Program National Center for Advancing Translational Sciences [NCATS] NIH Chemical Genomics Center [NCGC] U.S. Environmental Protection Agency [EPA] National Institutes of Environmental Health Sciences [NIEHS] National Toxicology Program [NTP] U.S. Food and Drug Administration [FDA] Tox21 Assay Overview: DNA repair pathways play a critical role in cellular homeostasis by repairing DNA damage induced by endogenous processes and xenobiotics. Isogenic chicken DT40 cell lines deficient in different DNA repair pathways can be used to identify genotoxic compounds and aid in characterizing the nature of the DNA damage induced. Two DNA repair-deficient cell lines with disrupted genes, Rad54/Ku70 or Rev3, were used to screen the Tox21 10K compound library. Possible genotoxicity was based on the presence of a significant increase in cytotoxicity in one or more of the DNA repair-deficient cell lines compared to that observed in the parental DNA repair-proficient cell line. CellTiter Glo viability assay (Promega, Madison, WI) was used to measure cell viability in these cells after compound treatment. This assay includes the data from the wild type cell line.
Tox21 Assay Protocol Summary: 300 DT40 wild type cells in 5 uL/well were dispensed into white, solid-bottom 1536-well plates using a Multidrop Combi (ThermoFisher Scientific, Waltham, MA) dispenser. After the assay plates were incubated at 37 C/5% CO2 for approximately 0.5 hour, 23 nL of compounds dissolved in DMSO, positive controls or DMSO only was transferred into the assay plate by a pintool work station (Kalypsys, San Diego, CA). The assay plates were incubated at 37 C/5% CO2 for 40 hours. After 5 uL per well of CellTiter-Glo reagent was added into each well of the assay plates, the plates were incubated for 30 min at room temperature and the luminescence intensity of the plates was measured using a ViewLux (PerkinElmer, Shelton, CT) plate reader.
Potency is read from the fitted curve at half-maximal effect.

**Q.** With Cc1cc(Br)ccc1NC(=O)CCl as the compound, how does the Potency read?
**A.** The Potency was 5.45 µM (active).

**Q.** Which Potency does the source give for C[C@@H]1O[C@@H]1P(=O)(O)O here?
**A.** Its Potency is “inactive”.

**Q.** Which Potency does the source give for O=C(O)[C@@H]1C[C@H](CP(=O)(O)O)CCN1 here?
**A.** Its Potency is “inactive”.

**Q.** For CCOC(=O)COc1ccc2c(=O)cc(-c3ccccc3)oc2c1, which Potency is on record?
**A.** The Potency was 29.8 µM (active).

**Q.** With NC(N)=NCCCCN=C(N)N as the compound, how does the Potency read?
**A.** The Potency was “inactive”.

**Q.** Which Potency does the source give for NC(=O)[C@@H]1C[C@]2(NC(=O)NC2=O)c2cc(F)ccc2O1 here?
**A.** The Potency was “inactive”.

**Q.** With COc1cccc(-c2ccc(/C=C\CN3CCCCCC3)cc2Cl)c1 as the compound, how does the Potency read?
**A.** The Potency was 3.05 µM (active).

**Q.** With O=[N+]([O-])c1ccc(O)c2ncccc12 as the compound, how does the Potency read?
**A.** The Potency was 2.98 µM (active).

**Q.** Which Potency does the source give for COc1cc([C@@H]2c3cc4c(cc3[C@@H](O[C@@H]3O[C@@H]5CO[C@@H](C)O[C@H]5[C@H](O)[C@H]3O)[C@H]3COC(=O)[C@H]23)OCO4)cc(OC)c1O here?
**A.** The Potency was 531 nM (active) and 340 nM (active).

**Q.** Which Potency does the source give for CC(C)c1ccc2sc3ccccc3c(=O)c2c1 here?
**A.** Its Potency is 48.6 µM (active).

**Q.** With O=P(O)(O)OP(=O)(O)OP(=O)(O)O as the compound, how does the Potency read?
**A.** The Potency was “inactive”.

**Q.** Which Potency does the source give for CCCCCCCCCCCCCCCC(=O)OC[C@H](COP(=O)([O-])OCC[N+](C)(C)C)OC(=O)CCCCCCCCCCCCCCC here?
**A.** Its Potency is “inactive”.

**Q.** Which Potency does the source give for Nc1nc(/C(=C/CC(=O)O)C(=O)N[C@@H]2C(=O)N3C(C(=O)O)=CCS[C@H]23)cs1 here?
**A.** Its Potency is “inactive”.

**Q.** Which Potency does the source give for C[S+](C)CCC(N)C(=O)O (stereo not given) here?
**A.** Its Potency is “inactive”.

**Q.** Which Potency does the source give for NC(=O)c1cc[n+](CC2=C(C(=O)O)N3C(=O)[C@@H](NC(=O)C(c4ccccc4)S(=O)(=O)[O-])[C@H]3SC2)cc1 (stereo not given in full) here?
**A.** Its Potency is “inactive”.

**Q.** Which Potency does the source give for CC(CNC(=O)c1cccnc1)NC(=O)c1cccnc1 (stereo not given) here?
**A.** The Potency was “inactive”.

**Q.** With CC12CCC(C1)C(C)(C)C2=O (stereo not given) as the compound, how does the Potency read?
**A.** Its Potency is “inactive”.

**Q.** With CC1CCCC(C)N1NC(=O)c1ccc(Cl)c(S(N)(=O)=O)c1 (stereo not given) as the compound, how does the Potency read?
**A.** The Potency was “inactive”.

**Q.** Which Potency does the source give for CCCCCCCC/C=C\CCCCCCCC(=O)N(CCO)CCO here?
**A.** The Potency was 15.3 µM (active).

**Q.** With CC(C)Cc1ccc([C@H](C)C(=O)O)cc1 as the compound, how does the Potency read?
**A.** The Potency was “inactive”.

**Q.** With c1ccc(-n2cnnn2)cc1 as the compound, how does the Potency read?
**A.** Its Potency is “inactive”.

**Q.** Which Potency does the source give for CN=C(N)NCCC[C@H](N)C(=O)O here?
**A.** Its Potency is “inactive”.

**Q.** With N[C@H](C(=O)O)[C@@H]1CC(Cl)=NO1 as the compound, how does the Potency read?
**A.** Its Potency is 2.66 µM (active).

**Q.** Which Potency does the source give for C[C@H]1O[C@@H](O[C@H]2CC[C@@]3(C)[C@H](CC[C@@H]4[C@@H]3C[C@@H](O)[C@]3(C)[C@@H](C5=CC(=O)OC5)CC[C@]43O)C2)C[C@H](O)[C@@H]1O[C@H]1C[C@H](O)[C@H](O[C@H]2C[C@H](O)[C@H](O[C@@H]3O[C@H](CO)[C@@H](O)[C@H](O)[C@H]3O)[C@@H](C)O2)[C@@H](C)O1 here?
**A.** The Potency was 1.33 µM (active).

**Q.** For Cc1ccc(Cl)c(N)c1Cl, which Potency is on record?
**A.** Its Potency is 61.1 µM (active).

**Q.** Which Potency does the source give for CN1C(=O)C[C@@H](C(=O)N[C@@H](Cc2cnc[nH]2)C(=O)N2CCC[C@H]2C(N)=O)NC1=O here?
**A.** Its Potency is “inactive”.

**Q.** Which Potency does the source give for C[N+]1(CCCCC[N+]2(C)CCCC2)CCCC1 here?
**A.** The Potency was “inactive”.

**Q.** With O=C(O)c1cc2cc(Cc3cccnc3)ccc2o1 as the compound, how does the Potency read?
**A.** Its Potency is “inactive”.

**Q.** For C=CC1=C(C(=O)O)N2C(=O)[C@@H](NC(=O)/C(=N/OCC(=O)O)c3csc(N)n3)[C@H]2SC1 (stereo in doubt), which Potency is on record?
**A.** The Potency was “inactive”.

**Q.** For CNCCC=C1c2ccccc2CCc2ccccc21, which Potency is on record?
**A.** The Potency was 6.68 µM (active).

**Q.** With Cc1cc(CC(C)CC(C)(C)C)n(O)c(=O)c1 (stereo not given) (tested in a mixture with another compound) as the compound, how does the Potency read?
**A.** The Potency was 11.9 µM (active).

**Q.** For NCCO/C=C/[C@H](N)C(=O)O, which Potency is on record?
**A.** Its Potency is “inactive”.

**Q.** Which Potency does the source give for O=C1OC(=O)c2cc(-c3ccc4c(c3)C(=O)OC4=O)ccc21 here?
**A.** The Potency was 17.2 µM (active).

**Q.** For CN1CCN(CCCN2c3ccccc3Sc3ccc(Cl)cc32)CC1, which Potency is on record?
**A.** Its Potency is 5.96 µM (active).

**Q.** For Cc1cc(-c2ccc(N=Nc3ccc4c(S(=O)(=O)O)cc(S(=O)(=O)O)c(N)c4c3O)c(C)c2)ccc1N=Nc1ccc2c(S(=O)(=O)O)cc(S(=O)(=O)O)c(N)c2c1O, which Potency is on record?
**A.** Its Potency is 23.7 µM (active).

**Q.** With NC(=S)NS(=O)(=O)c1ccc(N)cc1 as the compound, how does the Potency read?
**A.** The Potency was “inactive”.

**Q.** With CN(C)CCOc1ccc(/C(=C(/CCCl)c2ccccc2)c2ccccc2)cc1 as the compound, how does the Potency read?
**A.** The Potency was 11.9 µM (active) and 5.1 µM (active).

**Q.** Which Potency does the source give for CCCCC[C@H](O)/C=C/[C@@H]1[C@@H](C/C=C\CCCC(=O)O)[C@@H](O)C[C@H]1O here?
**A.** The Potency was “inactive”.

**Q.** For CC(=O)O[C@H]1C[C@@H]2CC[C@@H]3[C@H](CC[C@@]4(C)[C@H]3C[C@H]([N+]3(C)CCCCC3)[C@@H]4OC(C)=O)[C@@]2(C)C[C@@H]1[N+]1(C)CCCCC1, which Potency is on record?
**A.** The Potency was “inactive”.

**Q.** For NC[C@@H]1CC[C@@H](N)[C@@H](O[C@H]2[C@H](O)[C@@H](O[C@H]3O[C@H](CO)[C@@H](O)[C@H](N)[C@H]3O)[C@H](N)C[C@@H]2N)O1, which Potency is on record?
**A.** The Potency was “inactive”.
